# PI4K2A block: PI4K2A (human) kinase inhibition; purified PI4K2A, ADP-Glo luminescence, 1 h; stronger effect = lower value; activity change, negative = inhibition, % at 76.9 µM; hit rate 0.13% among 420,000; AID 1346378; in the data active = activity change below about -50%; inconclusive = mostly about -30% to -49%;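 also: -100% = wells without enzyme as full effect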
#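 ADP-Glo luminescence measured ADP generated by PI4K2A enzyme (4 ug/mL before mixing) with 1.2 mM PI substrate (pre-mix) and 300 microM ATP (pre-mix). Tris pH7.5 buffer with MgCl2, Triton X-100; 1 h reaction at ambient temperature.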
# PKM2 act: increases activity of human pyruvate kinase M2 | hit rate 0.34% among 260,000 | purified PKM2, Kinase-Glo ATP luminescence, activation; response scale: 0% is enzyme alone, no compound | P14618 | Potency, µM (doses to about 57.5 µM), for the others: at the top dose activation, most hits filed as activators; also: potency is read from the fitted curve at half-maximal effect; nearly all actives have a fitted effect of over 55% in size
#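 hPK-M2, >95% pure; 0.1 mM ADP / 0.5 mM PEP final; imidazole pH7.2 buffer w/ 7 mM MgCl2, 50 mM KCl; 1 h RT; Kinase-Glo lum. Intermediate enzyme activity for dual inhibitor/activator qHTS.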
# GALK inh: galactokinase (human) inhibition; P51570; Purified GALK, Kinase-Glo residual ATP luminescence; Potency, µM (top dose mostly 57.5 µM), without a hit: at the top dose activity change, negative = inhibition, usual class: inhibitors; hit rate 0.007% among 270,000; AID 1868; also: potency is read from the fitted curve at half-maximal effect
# Target sequence (P51570 whole entry, looked up): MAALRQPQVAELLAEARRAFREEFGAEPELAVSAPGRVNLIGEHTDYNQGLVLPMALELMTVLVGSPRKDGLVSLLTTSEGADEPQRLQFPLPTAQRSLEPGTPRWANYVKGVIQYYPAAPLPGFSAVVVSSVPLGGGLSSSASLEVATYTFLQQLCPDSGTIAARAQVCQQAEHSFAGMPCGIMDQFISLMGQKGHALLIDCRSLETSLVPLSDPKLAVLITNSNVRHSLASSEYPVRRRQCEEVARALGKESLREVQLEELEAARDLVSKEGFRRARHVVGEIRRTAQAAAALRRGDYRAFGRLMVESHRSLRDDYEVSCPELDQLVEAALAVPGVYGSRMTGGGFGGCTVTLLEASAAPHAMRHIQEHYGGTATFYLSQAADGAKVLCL
#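 Galactose (100 uM) and ATP (35 uM) were turned over by 5 nM GALK for 1 h at RT. Kinase-Glo Plus then converted the remaining ATP into a luminescent signal.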
# TrxR1 inh: rat TrxR1 inhibition; hit rate 1% among 390,000; O89049; recombinant rTrxR1, NADPH fluorescence consumption, selenite substrate; Potency, µM (highest dose often 114 µM), for inactives: top-dose activity change, negative = inhibition, actives largely listed as inhibitors; also: potency is read from the fitted curve at half-maximal effect; nearly all actives have a fitted effect of over 65% in size
#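 Rat TrxR1 (90 nM in the dispensed reagent) was pre-reduced with 400 uM NADPH for 5 min at room temperature, then incubated with compound for 15 min. After 400 uM selenite was added, NADPH fluorescence (Ex 340/Em 450 nm) was followed for 8 min.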
# TrxR1 substrate: substrates of rat thioredoxin reductase 1; hit rate 0.01% among 390,000; purified TrxR1 substrate turnover, NADPH consumption readout; Potency, µM (highest dose often 114 µM), without a hit: top-dose activity change, negative = substrate turnover; AID 588456; also: potency is read from the fitted curve at half-maximal effect; nearly all actives have a fitted effect of over 50% in size
#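 Rat TrxR1, dispensed at 90 nM, was prereduced with 400 uM NADPH (final) for 5 min at ~22 deg C, then incubated with compound 15 min before 400 uM selenite. A first-read NADPH fluorescence drop versus no-compound background flagged substrates.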
# * hit, by the source's call; ? = inconclusive; . = no result given; [ ] = dose if it differs, or a comment. In the library only some 1.2% were active in any assay of this set; here they are far more common. Unless noted, calls follow the shape of the dose curve; as a rule, active = well fitted curve in the direction sought with a large enough effect; inconclusive = small, poorly fitted or top-dose-only effect, or another doubt; inactive = no such curve, though single readings can be large; an effect the other way counts as inactive or inconclusive. Unless noted, % is scaled to controls: 0 for no effect and ±100 for the full control effect.
SMILES,PI4K2A block,PKM2 act,GALK inh,TrxR1 inh,TrxR1 substrate
CC(C)(C)C1CCc2c(sc(NC(=O)c3ccc(Cl)cc3)c2C(=O)NCc2ccco2)C1 (stereo unspecified),1,.,.,2%,13%
O=C(O)c1cccc(Cn2c(Cl)c(/C=N/NC(=O)c3cc4ccccc4cc3O)sc2=O)c1,-7,32µM*,-14%,-13%,-13%
CNc1ccc(Br)cc(C(=O)/C=C/c2ccc(OC)cc2)c1=O,0,26%,1%,-66%,0%[57.1 µM]
O=S(=O)(O)c1ccc(N=Nc2ccccc2)cc1,?,-9%,3%,3%,-16%
Cc1cc(-c2ccc(C(=O)O)s2)cnc1N,25,-15%,1%,20µM*,849%
C=CCc1cccc(CNc2nc3ccccc3n2CC)c1O,6,?,3%,5%,2%
Cc1c(C)n(C)c2ccc(C(=O)NCCc3ccco3)cc12,2,.,-1%,?,-2%
O=C(COC(=O)c1ccc([N+](=O)[O-])o1)Nc1ccc(F)cc1,-2,.,.,25µM*,0%
Cc1ccc(/C=C2/SC(=S)N(C3CCCCC3)C2=O)o1,7,.,-11%,-11%,-6%
Cc1[nH][nH]c(=O)c1C(c1ccc(-c2ccc(C(=O)O)cc2)o1)c1c(C)[nH][nH]c1=O,-55*,-40%,-28%,-4%[57.1 µM],-21%
CN(C)c1ccc(/C=C/c2ccnc3ccc(I)cc23)cc1,.,.,.,-18%,-10%
COC(=O)C[C@H]1c2ccccc2[C@H]2C(=C[C@@H](C)[C@H]3C(=O)N(O)C(=O)[C@H]32)N1C(=O)OC,.,-9%[11.5 µM],.,.,.
Oc1c(C(Nc2cccnc2)c2ccc(C(F)(F)F)cc2)ccc2cccnc12 (stereo unspecified),.,.,.,?,-6%
Cc1cccc(CSc2nn3c(=O)c(C)nnc3s2)c1,1,10µM*,2%,-10%,-8%
COc1ccc(N2C(=O)C(Cl)=C(Nc3ccc(OC)cc3OC)C2=O)cc1,2,2%,0%,5%[57.1 µM],4%[57.1 µM]
Cc1cc2n(n1)SC(Nc1ccc(F)c(Cl)c1)N2 (stereo unspecified),-15,3%,-2%,14µM*,3%[57.1 µM]
Cc1cc(C)cc(NC(=O)N2CCC(c3nc4ccc(Cl)cc4[nH]3)CC2)c1,-3,.,.,.,.
Cc1cccc(C(=O)NC(=S)Nc2ccc(N3CCOCC3)cc2)c1,2,-5%,-4%,32µM*,-8%
CCCCNC(=O)/C(=C\c1ccc([N+](=O)[O-])o1)NC(=O)c1ccccc1,-6,-2%,3%,?,-11%[57.1 µM]
Cc1ccc(C(=O)N2CCC(C(=O)c3ccc(F)cc3)CC2)cc1,-2,.,.,18%[2.29 µM],4%[2.29 µM]
C=C(C)[C@@H]1C2=CC(C(=O)OC)=C(C[C@@H](C(=C)C)[C@H]3O[C@H]3C3=C[C@H]1OC3=O)O2,.,.,.,11µM*,-7%
c1ccc(-c2nc(-c3ccco3)cs2)nc1,-5,?,0%,18µM*,16%
COc1ccc2oc(=O)c(-c3nnc(NCc4ccco4)s3)cc2c1,-11,1%,1%,16µM*,6%
O=C(NCc1ccco1)C1Cc2ccccc2CN1S(=O)(=O)c1ccccc1F (stereo unspecified),-18,.,.,16µM*,-1%
CSc1nc(O)c(C(c2ccc(OC(C)C)cc2)c2c(O)nc(SC)[nH]c2=O)c(=O)[nH]1,-6,.,.,11µM*,3%[57.1 µM]
SMILES,PI4K2A block,PKM2 act,GALK inh,TrxR1 inh,TrxR1 substrate
O=C1CNC(=O)/C1=C/c1ccc(O)cc1,-7,-7%,-4%,20µM*,?
COc1ccc(N2C(=O)C3CC(C)=C(C)CC3C2=O)c(OC)c1 (stereo unspecified),-3,-1%,3%,-4%,-5%
COc1ccc(C(=O)Nc2ccc(O)c3ccccc23)cc1,-6,.,.,-13%,-8%
COc1ccc(C(=O)CCN2CCN(c3ccccc3F)CC2)cc1,13,5%,2%,1.6µM*,4%
CC1=C(C(=O)Nc2cccnc2)C(c2cccc(Br)c2)n2nc(SCc3ccccc3)nc2N1 (stereo unspecified),-3,.,.,24%,8%
CCOC(=O)c1cccc(-c2cc(C(=O)OC)c3n(c2=O)CCC3)c1,2,.,.,.,.
CC(C)c1nc(N2CCN(C(=O)c3ccccc3)CC2)c(C#N)c2c1COC(C)(C)C2,2,-1%,1%,0%[57.1 µM],35%[57.1 µM]
CC(=O)N1c2ccccc2C(=O)C1N1CCN(c2cc(Cl)ccc2C)CC1 (stereo unspecified),-1,.,.,-5%[57.1 µM],2%[57.1 µM]
Cc1cc2ccccc2c[n+]1C1CCCCC1,.,.,.,-2%,9%
O=C1S/C(=C/c2ccc(N3CCOCC3)o2)C(=O)N1Cc1c(F)cccc1Cl,0,?,-2%,8.9µM*,-10%
Cc1ccc(-c2ccc(CCC(=O)O)n2-c2ccc(C)c(Cl)c2)cc1,0,.,.,?,2%
O=C(CSc1nc2nc(-c3cccs3)cc(C(F)(F)F)c2c(=O)[nH]1)C(F)(F)F,-4,.,3%,35µM*,609%
CC(=O)Nc1ccc(S(=O)(=O)Nc2nc3ccccc3nc2Nc2ccc(C(=O)O)c(O)c2)cc1,-11,.,.,79µM*,-23%
CCN(CC)CCN(C(=O)CCS(=O)(=O)c1ccccc1)c1nc2cc3c(cc2s1)OCO3,-1,-1%,-2%,14µM*,-1%
CCn1c(SCC(=O)N/N=C/C=C/c2ccco2)nnc1-c1ccccc1,?,17%,1%,35µM*,-7%
Cc1ccc2[nH]c(=O)c(CN(Cc3ccco3)S(=O)(=O)c3c(C)ccc4nsnc34)cc2c1,0,0%,0%,28µM*,13%
O=C(CCNc1ccc(F)cc1)c1cccc([N+](=O)[O-])c1,3,-10%,1%,3.5µM*,5%
COc1cc(OC)c(C(=O)NCc2nc(-c3ccccc3)no2)cc1OC,-5,.,.,18%,3%
O=C(c1ccc(Br)cc1)c1cc2ccc(O)cc2oc1=O,0,.,4%,-16%,-15%
CCC[C@H]1[C@@H](NC(=O)c2cccnc2)CC[C@@]23CCCN2C(=O)CCC[C@@H]13,-1,.,.,.,.
CCCCc1nn2c(=O)cc(COC(=O)c3ccccc3NC(=O)c3cccc(C)c3)nc2s1,-3,.,.,5%[57.1 µM],-2%[57.1 µM]
Cc1ccc(Cn2ncc(Cl)c(Cl)c2=O)cc1,14,7%,0%,6.3µM*,5%
O=C(c1ccoc1)N1CCN(c2cc(-c3ccco3)nc3cc(-c4ccco4)nn23)CC1,-20,.,.,.,.
CC(=O)N1CCc2cc(Br)c(S(=O)(=O)NCc3ccc(Cl)cc3)cc21,1,.,.,.,.

# Bioassay records deposited in PubChem by National Center for Advancing Translational Sciences (NCATS).
